Hit rate of the full screen: of about 87,000 compounds, about 360 (0.41%) were called active. The full list was thinned out, with actives kept by preference. A number with no mark means an inactive call. Cut-off read from the data, not from the text of the source: active = cytotoxicity above about 50%; inactive = the rest.
Test: cytotoxicity in HT1080 fibrosarcoma cells, cell-based, fluorescence readout (AID 620);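 note: cells exposed to compound overnight then 4 h with Alamar Blue; 0% = vehicle DMSO and 100% = killing control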
Settings: HT1080 viability, at 10 µM, stronger effect = higher value

Row | Structure (SMILES) | cytotoxicity
1 | CC(=O)Nc1ccc(NC(=O)Cn2c(CC(=O)N3CCCC3)nc3ccccc32)cc1 | -27.7%
2 | CN(CC(=O)NC1CCCCCCC1)S(=O)(=O)c1cccc2cccnc12 | -11.8%
3 | O=C(c1cccs1)c1no[n+]([O-])c1C(=O)c1cccs1 | 73.8% (active)
4 | CCOc1cc(S(=O)(=O)N2CCN(c3ccc(F)cc3)CC2)c(OCC)cc1-n1cnnn1 | 2.6%
5 | N#CCSc1nnc(Cc2cccs2)n1C1CCCCC1 | 11.1%
6 | COc1ccccc1OCCCn1cc(C#N)c2ccccc21 | 76.4% (active)
7 | CC[C@]1(O)CC2CN(CCc3c([nH]c4ccccc34)[C@@](C(=O)OC)(c3cc4c(cc3OC)N(C=O)[C@H]3[C@@](O)(C(=O)OC)[C@H](OC(C)=O)[C@]5(CC)C=CCN6CC[C@]43[C@@H]65)C2)C1 (some centres not stated) | 65.8% (active)
8 | Cc1c(C(=O)NC2CCCCC2)oc2c1C(=O)CC(C)(C)C2 | -3.7%
9 | Oc1ccc(-c2csc(-c3ccccc3)n2)cc1O | 15.6%
10 | COCCNC(=O)c1cc2c(=O)n3cccc(C)c3nc2n(Cc2ccncc2)c1=N | 17.6%
11 | CC(=O)c1c(C)[nH]c(C(=O)N2CCN(c3ncccn3)CC2)c1C | -1.6%
12 | CCCC1=Nc2cc(C(=O)NCCCOC(C)C)ccc2Sc2ccccc21 | 6.2%
13 | CCOc1ccc(OCC)c(NC(=O)CN(C)S(=O)(=O)c2cnc[nH]2)c1 | 11.3%
14 | CCOc1ccc(C2=Nn3c(nnc3-c3ccccc3OC)SC2)cc1 | 62.9% (active)
15 | CCOC(=O)c1ccccc1NC(=O)Nc1ccc(OC)c(OC)c1 | -1.4%
16 | CCNC(=O)CSc1nnc(-c2ccc(OC)cc2)n1CC(C)C | -18.3%
17 | O=S(=O)(Nc1nnc(-c2ccccc2)s1)c1ccc(Cl)cc1 | 5.7%
18 | O=C1NC(c2ccccc2)=C(c2nc3ccccc3s2)C(c2ccc(F)cc2)N1 (configuration not stated) | -3.1%
19 | Cc1cc(=O)[nH]c(N2CCc3ccccc3C2)n1 | 1.4%
20 | CCOc1ccc(N(CC(=O)Nc2ccccc2C)S(=O)(=O)c2c(C)noc2C)cc1 | 54.9% (active)
21 | O=C(c1cc2ccccc2oc1=O)N(Cc1cccs1)C1CCS(=O)(=O)C1 (configuration not stated) | 3.4%
22 | CCCCS(=O)(=O)/C=C\C=C/S(=O)(=O)CCCC | 94% (active)
23 | COc1ccc(OC)c(Nc2nc(N)nc(-c3cc4ccccc4o3)n2)c1 | 4.8%
24 | Cc1nn(-c2ccccc2)c(C)c1C(=O)OCC(=O)NCc1ccco1 | -6.6%
25 | c1ccc(-c2noc(C3CCCCC3)n2)nc1 | -7.2%

Row | Structure (SMILES) | cytotoxicity
26 | CN(C)c1ccc(C(=O)C(O)c2ccccc2)cc1 (configuration not stated) | -14%
27 | CSc1nc2ccccc2n1C(=O)Oc1ccccc1 | 13.7%
28 | Cc1ccc(N=Nc2c(C)[nH][nH]c2=O)c(C)c1 | 1.8%
29 | O=C(Nc1cccc(-c2cnc3ccccc3n2)c1)c1ccco1 | -2.2%
30 | COc1ccccc1CC(=O)N1CCN(c2cccc(C(F)(F)F)c2)CC1 | -8.5%
31 | COCCn1nnnc1C(c1ccc2ncccc2c1)N1CCN(c2ccccc2F)CC1 (configuration not stated) | -18.9%
32 | Cc1c(C(=O)OCC2CCCO2)[nH]c2c1C(=O)CC(c1ccc(N(C)C)cc1)C2 (configuration not stated) | -2.7%
33 | CN1Cc2cc(C(=O)c3cc(Cl)cc(CSc4ncccn4)c3O)cnc2NC1=O | 70.1% (active)
34 | CC[C@H]1CN2CCc3cc(OC)c(OC)cc3[C@@H]2C[C@@H]1C[C@H]1NCCc2cc(OC)c(OC)cc21 | 78.8% (active)
35 | CC(=O)c1ccc(Oc2cc(C)nc(NCc3ccccc3)n2)cc1 | -1%
36 | COc1cc(C(=O)Nc2cccc3cccnc23)cc(OC)c1OC | 5.4%
37 | CCOC(=O)CS(=O)(=O)c1ccccc1 | -4.5%
38 | COc1ccc(C(=O)N2CCc3cc(OC)c(OC)cc3C2)cc1OC | -5.5%
39 | COc1ccc(OC)c(C2=Nn3c(nnc3-c3ccncc3)SC2)c1 | 2.2%
40 | O=C1CC(c2ccccc2)CC(O)=C1C=NCCCO (configuration not stated) | 4.4%
41 | CC(C)(C)c1ccc(Oc2cccc(C3CC(=O)C(C4NCCc5ccccc54)C(=O)C3n3cncn3)c2)cc1 (configuration not stated) | -1.9%
42 | CCOC(=O)c1c(C)sc2c1N(C(=O)CN1CCOCC1)c1cc(Cl)ccc1S2 | 12.4%
43 | COc1cc(C#N)ccc1OCC(=O)c1ccc2c(c1)OCCO2 | -5.9%
44 | COc1ccc(-c2cnc3nc[nH]c(=O)c3n2)cc1 | -12.3%
45 | C(=C\c1ccccc1)/CSc1nnc(-c2ccccc2)n1Cc1ccco1 | 53.5% (active)
46 | CCOc1ccc(-c2cc(C(=O)O)c3ccccc3n2)cc1 | 23.3%
47 | CC1CCCCC1NC(=O)CCn1c(=O)oc2ccccc21 (configuration not stated) | -4%
48 | CCOCC(=O)Nc1ccccc1C(=O)OCC | -3.7%
49 | COc1ccccc1CNC(=O)CCS(=O)(=O)c1cccs1 | -8.3%
50 | Cc1cc(NCCCn2ccnc2)n2ncc(-c3ccccc3)c2n1 | -5.3%

Row | Structure (SMILES) | cytotoxicity
51 | CCOC(=O)c1c(C)sc2c1N(C(=O)CN(CC)CC)c1cc(Cl)ccc1S2 | 6.5%
52 | CC(=O)N1CCc2cc(C(=O)CN3CCCCC3)ccc21 | -6.3%
53 | COc1ccc2[nH]c(=O)c(C(c3nnnn3C3CCCC3)N3CCN(Cc4ccc5c(c4)OCO5)CC3)cc2c1 (configuration not stated) | -0.4%
54 | Cc1nnc(SCCn2c(N3CCN(C)CC3)nc3c2c(=O)n(C)c(=O)n3C)s1 | -3.5%
55 | COc1cc(/C=N/Nc2nc3ccccc3o2)cc(OC)c1O | 17.8%
56 | Cn1c(=O)c2c(nc(NCCc3ccccc3)n2Cc2ccc(F)cc2)n(C)c1=O | 0.4%
57 | Cc1ccccc1C(NC(N)=O)c1ccccc1 (configuration not stated) | 0.3%
58 | CN1CC=C2C(C#N)=C(N)C(C#N)(C#N)[C@H](c3ccoc3)[C@H]2C1 | -7.5%
59 | CSc1nnc(-c2ccc(S(=O)(=O)N3CCOCC3)cc2)n1CC1CCCO1 (configuration not stated) | 0.1%
60 | COC(=O)c1ccccc1S(=O)(=O)C(C)(C)C | 7.6%
61 | c1ccc(NCc2nnc3n2CCCCC3)cc1 | 1.8%
62 | Cc1n[nH]c(C)c1S(=O)(=O)N1CCCC(C(=O)NCc2cccs2)C1 (configuration not stated) | 2.8%
63 | COc1cc(-c2noc(CCCC(=O)NCc3ccccc3)n2)cc(OC)c1OC | 6.8%
64 | CCC1=Nc2cc(C(=O)NCCCOC(C)C)ccc2Sc2ccccc21 | 39.6%
65 | Cc1ccccc1-n1cnc2cc(NCc3cccs3)ccc21 | 33.7%
66 | OCCc1ccc(-c2ccc(Cl)cc2)o1 | 0.4%
67 | COc1cc(CNc2ccc(C)c(C)c2)cc(OC)c1OC | 54.5% (active)
68 | COc1ccc(C(=O)Nc2ccc(N3CCOCC3)cc2)cc1OC | -4.9%
69 | COc1ccc(NC(=O)CC(=O)Nc2ccc(OC)cc2OC)c(OC)c1 | -3.5%
70 | Cn1c(=O)c2c(nc(NCc3ccccc3)n2Cc2ccc(F)cc2)n(C)c1=O | -1.5%
71 | O=C1CCc2cc(S(=O)(=O)N3CCCC3C(=O)N3CCN(c4ccccc4)CC3)ccc2N1 (configuration not stated) | -3.8%
72 | COc1cccc(-c2ccc(=O)n(CC(=O)NCCN3CCOCC3)n2)c1 | -0.6%
73 | COc1cc(C(=O)N2CCN(C(=O)c3ccccc3)CC2)cc(OC)c1OC | -2.8%
74 | CCN(CC)Cc1c(-c2ccccc2)[nH]c2ccc(C)cc2c1=O | 5.1%
75 | O=C(Nc1ccc(N2CCOCC2)cc1)c1cc2ccccc2o1 | 1.6%

Row | Structure (SMILES) | cytotoxicity
76 | CC(C)(C)NC(=O)Cn1nnnc1-c1nonc1N | 0.2%
77 | COc1ccccc1N1CCN(C(=O)C2c3ccccc3Oc3ccccc32)CC1 | 56% (active)
78 | O=C1NC(c2ccccc2)C(C(=O)c2cccs2)=C1O (configuration not stated) | -9.1%
79 | Cc1cc(NC(=O)c2oc3ccccc3c2C)ccc1-n1cnnn1 | 75.3% (active)
80 | COc1ccc(C(=O)c2ccc(OC)c(N)c2)cc1N | 53.8% (active)
81 | CCC1Oc2ccccc2N(CC(=O)NCCCN2CCOCC2)C1=O (configuration not stated) | -2.1%
82 | COc1cccc2sc(Nc3nnc(-c4ccccc4Cl)o3)nc12 | -3.2%
83 | Cc1cccc(N2CCN(C(=O)c3ccc(Cl)c(S(=O)(=O)NCc4ccco4)c3)CC2)c1C | 26.2%
84 | CC(C)c1ccc(NC(=S)NCc2cccs2)cc1 | -17.4%
85 | CC(=O)Nc1ccc(-c2cc(NC(C)=O)n(-c3ccccc3)n2)cc1 | -2.5%
86 | COc1ccc(C(c2nnnn2C2CCCC2)N2CCN(C3CCCC3)CC2)cc1OC (configuration not stated) | -1.8%
87 | CN1CCN(C(=O)c2ccc(C3SCC(=O)N3Cc3ccco3)cc2)CC1 (configuration not stated) | -8.2%
88 | O=C(N/N=C/C(Br)=C/c1ccccc1)c1n[nH]c2c1CCC2 | 66.4% (active)
89 | COc1cc(C2=NOC(C(=O)NCc3ccccn3)C2)cc(OC)c1OC (configuration not stated) | -2.6%
90 | C=C(C)COc1ccc(-c2n[nH]c(C)c2-c2ccc(OC)cc2)c(O)c1 | -14.1%
91 | COc1ccc(OC)c(S(=O)(=O)n2nc(-c3ccccc3)cc2N)c1 | -6.1%
92 | CCOC(=O)CS(=O)(=O)c1nc(-c2ccccc2)cc(C(F)(F)F)n1 | 8.3%
93 | CCN1CC=C2C(C#N)=C(N)C(C#N)(C#N)[C@H](c3ccoc3)[C@H]2C1 | -2.2%
94 | CCN(Cc1ccccc1)S(=O)(=O)c1ccc(S(=O)(=O)N(Cc2ccccn2)Cc2ccco2)cc1 | 11.3%
95 | COC(=O)c1ccc(Oc2cc(C)nc(-n3nc(C)cc3C)n2)cc1 | 68.3% (active)
96 | Cc1cccc(OCCn2c(NC(=O)c3ccco3)nc3ccccc32)c1 | 5.5%
97 | CCOC(=O)N1CCN(C(=O)c2ccccc2-c2ccccc2)CC1 | 58.5% (active)
